Bioassay records (PubChem)
A selection: hits, their analogues and other compounds. The true share with any hit is near 9.2%.
ALDH1A1 inh: ALDH1A1 (human) enzyme inhibition; Purified ALDH1A1, NADH fluorescence, propionaldehyde substrate; Potency, µM (doses to about 75.3 µM), actives largely listed as inhibitors; P00352; actives 7.3% (n = 220,000)
HTT ATP protect: protects HTT-Q103 PC12 cells, measured by ATP; PC12 HTT-Q103 induced, cytoprotection, ATP luminescence, 40 h; Potency, µM (highest dose often 56.4 µM), most hits filed as activators; actives 0.14% (n = 230,000); active = well fitted curve in the direction sought with a large enough effect; inconclusive = small, poorly fitted or top-dose-only effect, or another doubt; inactive = no such curve, though single readings can be large; an effect the other way counts as inactive or inconclusive; also: nearly all actives have a fitted effect of over 45% in size
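Readout: ATPlite luminescence (ATP level). Model: stable PC12, inducible Htt exon1 Q103-GFP. Inducer: tebufenozide, 100 nM final. Compounds: dose series. No G418 in medium.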
KDM4E inh: JMJD2E (human) inhibition. JMJD2E catalytic domain, FDH-coupled NADH fluorescence (FDH is formaldehyde dehydrogenase). AID 2147. actives 1.6% (n = 230,000). Potency, µM (doses to about 57.1 µM), most hits filed as inhibitors; also: nearly all actives have a fitted effect of over 50% in size
Lamin A splicing: LMNA splicing modulation | HeLa LMNA splicing GFP/RFP minigene ratio, 48 h | Potency, µM (doses to about 46.1 µM), most hits filed as inhibitors | actives 0.01% (n = 200,000) | AID 1487; active = well fitted inhibition curve with a large enough effect in the signal ratio, with a control signal flat, not every such curve was filed as active; inconclusive = small, poorly fitted or top-dose-only effect, or effect the other way, or a change in a side signal; the % refers to the signal ratio
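S3 HeLa cells stably expressing lamin A-EGFP splicing minigene plus DsRed2, 600 cells/well, 48 h compound exposure at 37C. Laser-scanning cytometry; analysed as GFP (500-530 nm)/RFP (575-640 nm) total intensity ratio; 0.5% DMSO vehicle.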
HPGD block: HPGD (human) dehydrogenase inhibition; actives 4.3% (n = 150,000); P15428; Potency, µM, most hits filed as inhibitors; purified HPGD, NADH fluorescence kinetic, PGE2 substrate
Target sequence (P15428 whole entry, looked up): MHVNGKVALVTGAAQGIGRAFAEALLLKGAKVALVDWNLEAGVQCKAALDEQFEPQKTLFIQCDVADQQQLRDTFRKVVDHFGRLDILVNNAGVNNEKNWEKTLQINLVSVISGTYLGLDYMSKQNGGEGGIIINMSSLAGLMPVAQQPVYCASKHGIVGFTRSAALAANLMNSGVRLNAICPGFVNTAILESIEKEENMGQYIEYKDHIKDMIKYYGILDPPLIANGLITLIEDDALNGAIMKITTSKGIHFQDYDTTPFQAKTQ
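NADH formation kinetics: reaction with 30 uM PGE2 and 1 mM NAD+ (final), 20 nM enzyme, Tris-HCl pH 8 with Tween 20, after 15 min compound preincubation at room temperature. Fluorescence change, last versus first of five reads.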
HttQ103 aggreg: mutant huntingtin aggregation inhibition; PC12 HttQ103-GFP aggregates, Acumen cytometry, 40 h; Potency, µM (top dose mostly 46.1 µM), usual class: inhibitors; actives 1.1% (n = 220,000); AID 1688; active = well fitted curve in the direction sought with a large enough effect; inconclusive = small, poorly fitted or top-dose-only effect, or another doubt; inactive = no such curve, though single readings can be large; an effect the other way counts as inactive or inconclusive; also: nearly all actives have a fitted effect of over 60% in size
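Multiplexed with ATP-based cell death, this channel scores GFP aggregates in PC12 cells expressing inducible HTTex1-Q103-GFP. Induction used 100 nM tebufenozide; compounds were tested in concentration series.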
Of the large screens only hits and unclear results are named; the others gave an inactive call. Unless noted, calls follow the shape of the dose curve; as a rule, active = well fitted inhibition curve with a large enough effect (not every such curve was filed as active); inconclusive = small, poorly fitted or top-dose-only effect, or another doubt; inactive = no such curve, though single readings can be large or run the other way.

CC(C)=CCc1c2c(c3occ(-c4ccc(O)cc4)c(=O)c3c1O)C=CC(C)(C)O2	ALDH1A1 inh 25µM, Lamin A splicing inconclusive, HttQ103 aggreg inconclusive
CC(=O)Nc1ccc(CN2CCc3c([nH]c4ccccc34)C2c2ccccn2)cc1 (centres undefined)	KDM4E inh 25.1µM, HttQ103 aggreg inconclusive (no result: Lamin A splicing, HPGD block)
CCOc1ccc(Nc2ncnc3c2c(-c2ccccc2)cn3-c2cccc(C)c2)cc1	none (no result: ALDH1A1 inh, HTT ATP protect, KDM4E inh, HPGD block, HttQ103 aggreg)
Cc1cc(N=Cc2c(O)ccc3ccccc23)no1	ALDH1A1 inh inconclusive (no result: HPGD block)
O=C(O)CSC1=NCCN1	none (no result: KDM4E inh, Lamin A splicing, HttQ103 aggreg)
CCN(CC)C(=O)c1sc(NC(=O)c2cccc([N+](=O)[O-])c2)c(C#N)c1C	HPGD block 7.08µM
CC(=O)Nc1ccc(OCC(O)Cn2c3ccccc3c3ccccc32)c(C)c1 (centres undefined)	Lamin A splicing inconclusive, HPGD block 25µM
Cc1cc(SCNC(=O)c2ccccc2)nc(C(C)C)n1	ALDH1A1 inh inconclusive (no result: Lamin A splicing, HPGD block)
C=CC[n+]1c(/C=C2\C=Cc3cc(C)ccc3N2CC)ccc2ccccc21	ALDH1A1 inh inconclusive, KDM4E inh inconclusive, Lamin A splicing inconclusive, HttQ103 aggreg 3.2µM (no result: HPGD block)
O=C(O)c1ccc2c(=O)n3cc(C(=O)c4ccccc4O)cc(Cl)c3nc2c1	none (no result: ALDH1A1 inh, Lamin A splicing, HPGD block)
Nc1nc2c(c(=O)[nH]1)N(C=O)[C@H](CNc1ccc(C(=O)N[C@@H](CCC(=O)O)C(=O)O)cc1)CN2	Lamin A splicing inconclusive
CCOc1ccc(/C=C2\SC(=S)NC2=O)cc1OC	ALDH1A1 inh inconclusive, Lamin A splicing inconclusive (no result: HPGD block)
COCCOC(=O)C1=C(C)NC(C)=C(C(=O)OC(C)C)[C@H]1c1cccc([N+](=O)[O-])c1	Lamin A splicing inconclusive (no result: HttQ103 aggreg)
COCC(=O)N1CCc2nc(-c3ccccc3)c3c(c2C1)CO[C@@H](C)C3	none (no result: HttQ103 aggreg)
O=S(=O)(O)[C@@H](CO)c1ccccc1 (tested in a mixture with another compound)	none (no result: KDM4E inh, Lamin A splicing, HttQ103 aggreg)
Cc1cc(-c2cc(C(=O)NCc3ccccc3)on2)nc(S(C)(=O)=O)n1	none (no result: ALDH1A1 inh, Lamin A splicing, HPGD block)
O=C(Nc1ccc(Cl)cc1)Nc1cccc2nsnc12	none (no result: ALDH1A1 inh, Lamin A splicing, HPGD block)
O=C(O)/C=C/C(=O)Nc1ccc(SC(F)(F)C(F)(F)C(F)(F)F)cc1	ALDH1A1 inh 28µM, Lamin A splicing inconclusive (no result: HPGD block)
COC(=O)c1ccc(C(/C=C/[C@@H](C)C(=O)N(C)Cc2ccccc2)NC(=O)OCc2ccccc2)cc1 (some centres undefined)	ALDH1A1 inh inconclusive (no result: Lamin A splicing, HttQ103 aggreg)
Cc1cc(C)nc(SCc2ccc(F)cc2)n1	HTT ATP protect 3.2µM, HttQ103 aggreg inconclusive (no result: HPGD block)
O=C(CN(C(=O)c1cc2c(s1)CCC2)C1CCCC1)NCc1cccs1	ALDH1A1 inh 16µM, HttQ103 aggreg inconclusive
O=C(/C=C/c1ccc(-c2ccccc2[N+](=O)[O-])o1)c1ccccc1	ALDH1A1 inh 17.8µM, KDM4E inh inconclusive (no result: HTT ATP protect)
O=C(CSc1nccn1C1CCCC1)Nc1cccc(F)c1	none (no result: ALDH1A1 inh, HTT ATP protect, KDM4E inh, HPGD block, HttQ103 aggreg)
CC(Oc1ccccc1F)C(=O)/C=C/N(C)C (centres undefined)	Lamin A splicing inconclusive, HPGD block 28µM
CN(C)C(CNC(=O)c1cc(S(=O)(=O)N(C)c2ccccc2)ccc1Cl)c1cccs1 (centres undefined)	none (no result: Lamin A splicing, HPGD block)
Cc1ccccc1C(=O)Nc1nc(=S)ss1	ALDH1A1 inh 3.2µM, HPGD block 14µM
Cc1nc(NCc2ccccc2)c2nc(-c3ccccc3)n(CCCN(C)C)c2n1	ALDH1A1 inh inconclusive, KDM4E inh inconclusive, HPGD block inconclusive (no result: Lamin A splicing, HttQ103 aggreg)
[O-]/C(=C(\C(=S)Nc1cccc2ccccc12)[n+]1ccccc1)c1cccs1	ALDH1A1 inh inconclusive, KDM4E inh inconclusive (no result: HPGD block)
Cc1cccc(N2CCN(C(=S)c3ccc([N+](=O)[O-])cc3)CC2)c1	ALDH1A1 inh 2.51µM, Lamin A splicing inconclusive, HPGD block 7.94µM
COCC(=O)N1CCC2(CCCN(Cc3ccccc3OC)C2)CC1	none (no result: KDM4E inh, Lamin A splicing, HttQ103 aggreg)
Nc1cc2ccncc2c2ccccc12	KDM4E inh inconclusive, HttQ103 aggreg 0.35µM (no result: ALDH1A1 inh, Lamin A splicing, HPGD block)
O=C1c2ccccc2C(=O)N1Nc1ccccc1	none
